Key:
Test in all cases: growth inhibition (% activity, log2 RLU normalised to DMSO / staurosporine); higher = more growth inhibition
Conditions in all cases: 33 µM
DIPGX29 = test system: DIPGX29 (H3.3 K27M diffuse intrinsic pontine glioma line)
Method in brief: (§1)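 The growth-inhibition value comes from CellTiter-Glo luminescence, log2-transformed, normalised per plate to % activity between solvent and positive control wells, and taken as the median over replicates. Treatment of pHGG cell lines and H9-derived neural stem cells with approved drugs was at a single final concentration of about 33 μM, in triplicate, for 7 days at 37 °C, 5% CO2.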

DIPGX37 = test system: DIPGX37 (H3.3 K27M diffuse intrinsic pontine glioma line)
Method in brief: as §1

DIPGX7 = test system: DIPGX7 (H3.3 K27M diffuse intrinsic pontine glioma line)
Method in brief: as §1

DIPGX9 = test system: DIPGX9 (diffuse intrinsic pontine glioma line)
Method in brief: as §1

HGGX39 = test system: HGGX39 (paediatric high-grade glioma line)
Method in brief: as §1

HGGX6 = test system: HGGX6 (H3.3 G34R paediatric high-grade glioma line)
Method in brief: as §1

HNSC = test system: HNSC
Method in brief: as §1

SUDIPGIV = test system: SUDIPGIV (diffuse intrinsic pontine glioma line)
Method in brief: as §1

SUDIPGVI = test system: SUDIPGVI (diffuse intrinsic pontine glioma line)
Method in brief: as §1

SUDIPGXIII = test system: SUDIPGXIII (diffuse intrinsic pontine glioma line)
Method in brief: as §1

Row | Structure (SMILES) | growth inhibition (DIPGX29) [%] | growth inhibition (DIPGX37) [%] | growth inhibition (DIPGX7) [%] | growth inhibition (DIPGX9) [%] | growth inhibition (HGGX39) [%] | growth inhibition (HGGX6) [%] | growth inhibition (HNSC) [%] | growth inhibition (SUDIPGIV) [%] | growth inhibition (SUDIPGVI) [%] | growth inhibition (SUDIPGXIII) [%]
1 | CN1CCN(C2=Nc3ccccc3Oc3ccc(Cl)cc32)CC1 | -0.96 | 1.38 | -0.128 | 1.22 | 6.27 | -0.859 | 1.57 | 4.37 | -2.03 | 0.859
2 | O=C(Nc1ccccc1)c1ccccc1O | -0.176 | 2.96 | 0.467 | -0.488 | 3.96 | 0.186 | 1.7 | 5.1 | -0.592 | 1.74
3 | CC(CCc1ccc(O)cc1)NCC(O)c1ccc(O)cc1 (stereo not given) | -1.35 | 0.666 | -1 | 0.398 | 3.25 | -2.19 | 5.04 | 2.35 | 2.3 | 0.356
4 | C#CCN[C@@H]1CCc2ccccc21 | 1.3 | 4.12 | 1.95 | 1.74 | 3.31 | -0.441 | 12.3 | 2.79 | 1.93 | 0.598
5 | CO/N=C(\C(=O)N[C@@H]1C(=O)N2C(C(=O)OCOC(=O)C(C)(C)C)=C(/C=C\c3scnc3C)CS[C@H]12)c1csc(N)n1 | -0.112 | 1.84 | 0.192 | -1.35 | 1.82 | -1.1 | 0.492 | 0.557 | 0.818 | -0.304
6 | O=S(=O)(O)c1cc(O)ccc1O | -4.18 | -4.39 | -0.642 | -3.41 | -5.27 | -3.97 | 13.9 | -3.95 | -12.4 | 1.53
7 | N[C@H](C(=O)O)[C@H](O)c1ccc(O)c(O)c1 | -1.91 | -2.48 | -1.18 | -0.989 | -1.97 | -1.74 | -3.73 | -1.1 | -1.43 | -4.54
8 | CC(C)C(=O)Nc1ccc([N+](=O)[O-])c(C(F)(F)F)c1 | 1.6 | 2.28 | 2.18 | 2.7 | 11.9 | 0.873 | 6.29 | 5.63 | 3.39 | 2.07
9 | O=C(O)C1(C(=O)O)CCC1.[NH2-].[NH2-].[Pt+2] | -2.53 | 0.00905 | -1.49 | -0.992 | -2.69 | -4.21 | 4.08 | -3.4 | -3.41 | -0.0982
10 | Nc1cc(C(Cl)=C(Cl)Cl)c(S(N)(=O)=O)cc1S(N)(=O)=O | 0.128 | 3.1 | 1.7 | 0.825 | 2.48 | 1.57 | 1.89 | 1.51 | -1.12 | 1.37
11 | CC(=O)NC[C@H]1CN(c2ccc(N3CCOCC3)c(F)c2)C(=O)O1 | 0.341 | -2.02 | 0.521 | 1.07 | 3.34 | 1.89 | 6.16 | 4.69 | 1.21 | 1.55
12 | NC(=O)CC[C@H](N)C(=O)O | -1.66 | 0.802 | -0.27 | 0.17 | -0.498 | -1.45 | -2.34 | -1.24 | 1.4 | -0.384
13 | CC(C)NCC(O)c1ccc(O)c(O)c1 (stereo not given) | -3.68 | -0.899 | -1.64 | -0.316 | -1.58 | 0.187 | -3.47 | -0.959 | -4.2 | -0.909
14 | CN(C)CCc1c[nH]c2ccc(Cn3cncn3)cc12 | -0.697 | 0.65 | -0.925 | 0.553 | 1.2 | 1.15 | -1.13 | -0.297 | 1.51 | -0.819
15 | O=c1n(CCCN2CCN(c3cccc(Cl)c3)CC2)nc2ccccn12 | 3.64 | 2.01 | 4.26 | 3.67 | 4.78 | 3.57 | 6.62 | 2.09 | 4.36 | 0.00306
16 | CC(C)NCC(O)c1ccc(NS(C)(=O)=O)cc1 (stereo not given) | -1.59 | 1.48 | 1.46 | 0.414 | 0.329 | -2.93 | 9.65 | 3.05 | 2.59 | -1.17
17 | CC(C)(O)c1ccccc1CC[C@@H](SCC1(CC(=O)O)CC1)c1cccc(/C=C/c2ccc3ccc(Cl)cc3n2)c1 | -0.862 | 0.461 | -2.4 | -1.33 | -0.172 | -2.63 | -3.15 | -1.21 | -0.324 | -15.7
18 | NC(=O)Cc1cccc(C(=O)c2ccccc2)c1N | -1.79 | -2.49 | -1.26 | -0.361 | -1.73 | 0.913 | -2.2 | -3.13 | -0.113 | 0.258
19 | NC1CCN(c2c(F)cc3c(=O)c(C(=O)O)cn(C4CC4)c3c2Cl)C1 (stereo not given) | 0.157 | -1.86 | 1.13 | 1.33 | 2.79 | -0.611 | 1.85 | -0.22 | 1.99 | -0.254
20 | CC(NCCc1ccc(O)cc1)C(O)c1ccc(O)cc1 (stereo not given) | -0.577 | -0.38 | -0.502 | 1.19 | 1.54 | -0.151 | -0.0915 | -0.121 | 1.63 | -1.5
21 | CCCCCCCCCCCCCCCC[N+](C)(C)C | 27.4 | 41.6 | 34 | 22.2 | 48.6 | 23.6 | 59.5 | 36.8 | 57.8 | 18.1

Row | Structure (SMILES) | growth inhibition (DIPGX29) [%] | growth inhibition (DIPGX37) [%] | growth inhibition (DIPGX7) [%] | growth inhibition (DIPGX9) [%] | growth inhibition (HGGX39) [%] | growth inhibition (HGGX6) [%] | growth inhibition (HNSC) [%] | growth inhibition (SUDIPGIV) [%] | growth inhibition (SUDIPGVI) [%] | growth inhibition (SUDIPGXIII) [%]
22 | COc1ccc(O)cc1 | -0.0157 | 0.851 | 0.553 | 0.0566 | -0.798 | 0.118 | 0.201 | -3.15 | -3.4 | 0.564
23 | COC(=O)C1=C(C)NC(C)=C(C(=O)OC(C)C)C1c1cccc2nonc12 (stereo not given) | -2.46 | -3.83 | 1.18 | -3.89 | -6.2 | -4.5 | -4.73 | -4.11 | -12.6 | 3.66
24 | CCCCNc1cc(C(=O)O)cc(S(N)(=O)=O)c1Oc1ccccc1 | -3.49 | -2.83 | -0.851 | -2.74 | -2.98 | -3.62 | -3.52 | -5.34 | -8.55 | -2.43
25 | C[C@H]1NC(=O)NC1=O | -0.365 | 0.903 | -1.69 | -0.744 | -0.268 | 0.316 | -0.248 | -0.465 | 1.41 | 0.834
26 | O=S(=O)(O)CCS | -1.06 | 0.485 | -0.101 | 0.715 | -0.445 | -1.07 | 0.589 | -0.0759 | 1.78 | -0.97
27 | CC(C)(C)NC(=O)[C@H]1CC[C@H]2[C@@H]3CC[C@H]4NC(=O)C=C[C@]4(C)[C@H]3CC[C@]12C | 1.8 | 1.06 | 2.69 | 0.827 | 2.11 | -0.348 | 4.13 | 0.54 | 1.81 | 0.754
28 | CO[C@H]1C[C@@H]2CC[C@@H](C)[C@@](O)(O2)C(=O)C(=O)N2CCCC[C@H]2C(=O)O[C@H]([C@H](C)C[C@@H]2CC[C@@H](OCCO)[C@H](OC)C2)CC(=O)[C@H](C)/C=C(\C)[C@@H](O)[C@@H](OC)C(=O)[C@H](C)C[C@H](C)/C=C/C=C/C=C/1C | 4.26 | 2.47 | 3.53 | 14 | 8.9 | 7.45 | 7.71 | 1.16 | 10.5 | 1.36
29 | N#Cc1ccc(C(c2ccc(C#N)cc2)n2cncn2)cc1 | -0.88 | 0.114 | -0.157 | -0.262 | -0.621 | -0.866 | 0.581 | -0.66 | 1.28 | 1.04
30 | CN1CCN(C2=Nc3cc(Cl)ccc3Nc3ccccc32)CC1 | 3.8 | 0.486 | 1.02 | -2.02 | 1.24 | 0.753 | -1.26 | -0.494 | -5.31 | -1.11
31 | CCCS(=O)(=O)Nc1ccc(F)c(C(=O)c2c[nH]c3ncc(-c4ccc(Cl)cc4)cc23)c1F | 0.0739 | 1.21 | -0.987 | 0.227 | -0.449 | 2.46 | 10.9 | -3.02 | 1.21 | 1.79
32 | CCCNC(C)C(=O)Nc1c(C)csc1C(=O)OC (stereo not given) | 0.453 | 0.894 | 1.5 | -0.444 | 3.43 | 1.44 | 5.64 | 0.331 | 2.98 | -0.525
33 | CC[C@@H]1C(=O)OC[C@@H]1Cc1cncn1C | -0.467 | 1.71 | -1.24 | -1.88 | 0.217 | -0.083 | -2.25 | -1.63 | 0.518 | -11.1
34 | N[C@@H]1CN(c2c(F)cc3c(=O)c(C(=O)O)cn([C@@H]4C[C@@H]4F)c3c2Cl)CC12CC2 | 1.84 | 4.34 | 1.79 | 0.793 | 3.53 | 0.649 | 0.64 | 0.64 | 3.9 | -3.35
35 | CCCCC1C(=O)N(c2ccccc2)N(c2ccccc2)C1=O | -0.206 | -1.51 | -0.44 | -1.82 | -1.47 | -2.46 | 0.0851 | -3.3 | -4.73 | -0.592
36 | OCCN(CCO)c1nc(N2CCCCC2)c2nc(N(CCO)CCO)nc(N3CCCCC3)c2n1 | -2.31 | -0.429 | -1.26 | -0.332 | 2.38 | 1.04 | -0.178 | -1.52 | -2.93 | 1.36
37 | CC(C)[C@H](N)C(=O)OCCOCn1cnc2c(=O)nc(N)[nH]c21 | 0.298 | 0.698 | -1.22 | 1.11 | 0.616 | 1.05 | -0.55 | -0.767 | 0.129 | 1.61
38 | CCC[C@H](N[C@@H](C)C(=O)N1[C@H](C(=O)O)C[C@@H]2CCCC[C@@H]21)C(=O)OCC | 1.9 | 3.94 | 2.49 | 2.02 | 2.66 | 2.59 | 0.292 | 0.563 | 1.95 | 0.674
39 | Cc1ccc(C(=O)c2ccc(CC(=O)O)n2C)cc1 | -0.189 | -0.055 | 0.146 | 0.57 | 0.449 | -0.641 | 2.18 | -4 | 1.82 | -0.302
40 | O=C(CCCCCCC(=O)Nc1ccccc1)NO | 46.8 | 23.9 | 51.7 | 49.5 | 18.5 | 33.7 | 70.6 | 44.9 | 38.5 | 28
41 | CNC(=O)CN(CCN(CCN(CC(=O)[O-])CC(=O)NC)CC(=O)[O-])CC(=O)[O-].[Gd+3] | -2.04 | -0.306 | -1.48 | -2.31 | -1.74 | 1.15 | -6.04 | -1.08 | -1.67 | 0.753
